Test results reported in PubChem BioAssay (Tox21).
“And” between values parts separate entries of the source, which are not always exact repeats. Equal entries are not always repeated. Some structures have more than one record in an assay (separate samples or runs), and their calls can disagree. The source made the active and inactive calls. Unless noted, calls come from the whole dose curve; as a rule, active = well fitted curve in the direction sought with a large enough effect in the repeat runs; inconclusive = weak or mixed curves; inactive = no such curve, though single readings can be large; an effect the other way counts as inactive or inconclusive.

Assays:
[1] = qHTS assay to identify small molecule antagonists of the thyroid receptor (TR) signaling pathway (AID 743065); note: nearly all actives have a fitted effect of over 55% in size; note: potency is the fitted concentration of half-maximal effect
Outline: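 GH3.TRE-Luc rat pituitary cells (two TREs driving luciferase) were dosed with compound, then stimulated with 1 nM T3 (final) for 23.5 h at 37 C. ONE-Glo luminescence was the read-out, with CellTiter-Fluor fluorescence as the cytotoxicity counter-screen.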

[2] = test system: thyroid hormone receptor (rat, GH3 cells); assay: qHTS assay to identify small molecule agonists of the thyroid receptor (TR) signaling pathway (AID 743066; calls by dose curve)
[3] = qHTS assay to identify small molecule antagonists of the estrogen receptor alpha (ER-alpha) signaling pathway - cell viability counter screen (AID 743074; calls by dose curve;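 note: HEK293 cells carrying ER-alpha-UAS-bla reporter stimulated with 17beta-estradiol; nearly all actives have a fitted effect of over 45% in size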)
[4] = qHTS assay to identify small molecule antagonists of the estrogen receptor alpha (ER-alpha) signaling pathway using the BG1 cell line - cell viability counter screen (AID 743081);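 note: compound given together with 17beta-estradiol as the ER stimulus; nearly all actives have a fitted effect of over 45% in size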
Aromatase (Homo sapiens) = Aromatase (Homo sapiens) (UniProt P11511); assay: qHTS assay to identify aromatase inhibitors (AID 743083); note: nearly all actives have a fitted effect of over 55% in size; note: potency is the fitted concentration of half-maximal effect
Aromatase (Homo sapiens), sequence (P11511 whole entry, looked up): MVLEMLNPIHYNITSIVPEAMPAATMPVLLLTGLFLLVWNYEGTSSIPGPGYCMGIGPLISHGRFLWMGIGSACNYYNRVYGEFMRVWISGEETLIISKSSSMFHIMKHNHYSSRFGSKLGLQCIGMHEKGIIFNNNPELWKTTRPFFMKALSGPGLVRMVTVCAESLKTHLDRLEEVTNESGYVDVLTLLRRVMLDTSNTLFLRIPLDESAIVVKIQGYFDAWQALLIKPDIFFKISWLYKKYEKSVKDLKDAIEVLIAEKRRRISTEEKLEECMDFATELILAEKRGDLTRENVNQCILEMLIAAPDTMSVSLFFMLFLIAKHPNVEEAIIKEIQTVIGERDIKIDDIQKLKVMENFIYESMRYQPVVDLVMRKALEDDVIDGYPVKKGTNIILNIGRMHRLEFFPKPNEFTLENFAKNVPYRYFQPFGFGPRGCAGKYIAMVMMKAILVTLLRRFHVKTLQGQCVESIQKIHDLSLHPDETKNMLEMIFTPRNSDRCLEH

[5] = qHTS assay to identify aromatase inhibitors - cell viability counter screen (AID 743084);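 note: cells stimulated with testosterone during compound exposure; nearly all actives have a fitted effect of over 55% in size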
[6] = qHTS assay to identify small molecule that activate the aryl hydrocarbon receptor (AhR) signaling pathway - cell viability counter screen (AID 743086);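 note: HepG2 liver cells carrying the AhR DRE luciferase reporter; nearly all actives have a fitted effect of over 45% in size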
Outline: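 HepG2-AhR-luc (HG2L7.5c1) cells, 4000/well, treated 24 h at 37 C with compound; viability measured as CellTiter-Fluor fluorescence after 30 min in the same wells as the luciferase read.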

[7] = molecular target: Peroxisome proliferator-activated receptor gamma (Homo sapiens) (UniProt P37231); assay: qHTS assay to identify small molecule agonists of the peroxisome proliferator-activated receptor gamma (PPARg) signaling pathway (AID 743094; active = well fitted activation curve with a large enough effect in the signal ratio in the repeat runs, not every such curve was filed as active; inconclusive = weak or mixed curves, or effect the other way; inactive = no such curve, though single readings can be large or run the other way; the % refers to the signal ratio; note: potency is the fitted concentration of half-maximal effect)
Peroxisome proliferator-activated receptor gamma (Homo sapiens), sequence (P37231 whole entry, looked up): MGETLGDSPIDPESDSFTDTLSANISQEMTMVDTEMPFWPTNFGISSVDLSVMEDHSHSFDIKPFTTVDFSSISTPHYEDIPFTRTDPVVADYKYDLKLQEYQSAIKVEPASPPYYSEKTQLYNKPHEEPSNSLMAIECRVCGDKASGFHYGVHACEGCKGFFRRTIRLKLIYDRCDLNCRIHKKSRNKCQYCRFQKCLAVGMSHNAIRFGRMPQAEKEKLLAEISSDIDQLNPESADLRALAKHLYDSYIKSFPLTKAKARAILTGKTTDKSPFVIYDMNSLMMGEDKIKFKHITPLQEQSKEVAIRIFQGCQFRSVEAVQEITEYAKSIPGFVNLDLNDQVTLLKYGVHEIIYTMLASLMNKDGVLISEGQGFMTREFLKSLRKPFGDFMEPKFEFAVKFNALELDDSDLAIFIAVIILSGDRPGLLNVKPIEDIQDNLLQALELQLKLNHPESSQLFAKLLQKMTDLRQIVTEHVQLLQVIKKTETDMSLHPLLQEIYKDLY
Outline: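 Stably transfected HEK293H cells (GeneBLAzer PPARg UAS-bla) were incubated with test substances for 17 h at 37C after a 5 h pre-incubation; beta-lactamase activity was then detected by FRET substrate fluorescence.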

[8] = molecular target: Peroxisome proliferator-activated receptor gamma (Homo sapiens) (UniProt P37231); assay: qHTS assay to identify small molecule antagonists of the peroxisome proliferator-activated receptor gamma (PPARg) signaling pathway (AID 743191; calls by dose curve; note: nearly all actives have a fitted effect of over 30% in size; note: potency is the fitted concentration of half-maximal effect)
Outline: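 GeneBLAzer PPARg UAS-bla HEK293H cells, 5 h post-plating, exposed to compounds 17 h at 37C. LiveBLAzer B/G FRET substrate added for 1 h at room temperature; beta-lactamase reporter read by fluorescence intensity.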

[9] = qHTS assay to identify small molecule antagonists of the peroxisome proliferator-activated receptor gamma (PPARg) signaling pathway - cell viability counter screen (AID 743194); note: nearly all actives have a fitted effect of over 55% in size; note: potency is the fitted concentration of half-maximal effect
Outline: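 Cytotoxicity counter screen in PPARg-bla HEK293H cells, same wells as reporter assay. Compounds plus 50 nM rosiglitazone (final) for 17 h at 37 C, then viability read by CellTiter-Glo luminescence.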

[10] = qHTS assay for small molecule agonists of the antioxidant response element (ARE) signaling pathway (AID 743202; active = well fitted activation curve with a large enough effect in the signal ratio in the repeat runs, not every such curve was filed as active; inconclusive = weak or mixed curves, or effect the other way; inactive = no such curve, though single readings can be large or run the other way; the % refers to the signal ratio; note: potency is the fitted concentration of half-maximal effect)
Outline: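 Agonist mode reporter screen: HepG2 cells with ARE-controlled beta-lactamase are incubated with test compounds for 16 h at 37 C, and beta-lactamase activity is measured as fluorescence of cleaved B/G FRET substrate.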

[11] = qHTS assay for small molecule activators of the heat shock response signaling pathway - cell viability counter screen (AID 743209); note: nearly all actives have a fitted effect of over 50% in size
Outline: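 Quantitative HTS format, Tox21 10K library. HeLa cells carrying an HSE-driven beta-lactamase reporter were treated 5 h at 37 C, then assessed for viability by CellTiter-Glo luminescence.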

[12] = qHTS assay for small molecule activators of the heat shock response signaling pathway (AID 743210; active = well fitted activation curve with a large enough effect in the signal ratio in the repeat runs, with a control signal flat, not every such curve was filed as active; inconclusive = weak or mixed curves; the % refers to the signal ratio;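 note: HeLa cells with beta-lactamase reporter driven by heat shock elements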)
Outline: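 Quantitative high-throughput format using an engineered HeLa line in which heat shock response elements drive beta-lactamase; after 5 h with compound, cells received a B/G FRET substrate and fluorescence was read.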

[13] = molecular target: Estrogen receptor (Homo sapiens) (UniProt P03372); assay: qHTS assay to identify small molecule agonists of the estrogen receptor alpha (ER-alpha) signaling pathway (AID 743075; calls by dose curve;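 note: HEK293 GripTite cells with ER-alpha and UAS-driven beta-lactamase reporter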; note: potency is the fitted concentration of half-maximal effect)
Estrogen receptor (Homo sapiens), sequence (P03372 whole entry, looked up): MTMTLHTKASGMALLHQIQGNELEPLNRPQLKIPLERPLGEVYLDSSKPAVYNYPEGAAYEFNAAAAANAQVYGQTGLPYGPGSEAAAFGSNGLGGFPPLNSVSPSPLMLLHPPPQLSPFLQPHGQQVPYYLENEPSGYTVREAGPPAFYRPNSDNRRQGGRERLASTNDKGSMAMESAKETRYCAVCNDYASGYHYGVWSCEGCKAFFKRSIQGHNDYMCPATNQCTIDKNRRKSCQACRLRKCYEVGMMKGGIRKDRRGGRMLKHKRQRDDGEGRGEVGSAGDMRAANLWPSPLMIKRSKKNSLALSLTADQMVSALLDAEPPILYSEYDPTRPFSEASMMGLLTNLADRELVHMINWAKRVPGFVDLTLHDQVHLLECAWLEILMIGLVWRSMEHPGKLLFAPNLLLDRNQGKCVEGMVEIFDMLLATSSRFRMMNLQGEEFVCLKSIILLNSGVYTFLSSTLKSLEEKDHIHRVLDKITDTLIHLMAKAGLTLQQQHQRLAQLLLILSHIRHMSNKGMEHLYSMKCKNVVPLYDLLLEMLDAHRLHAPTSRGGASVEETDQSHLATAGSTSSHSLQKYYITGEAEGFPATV

[14] = molecular target: Estrogen receptor (Homo sapiens) (UniProt P03372); assay: qHTS assay to identify small molecule agonists of the estrogen receptor alpha (ER-alpha) signaling pathway using the BG1 cell line (AID 743079); details: BG1Luc4E2 cells, ERE-luciferase agonist, 22 h; activation: at 70.3 µM (top of the series); note: nearly all actives have a fitted effect of over 20% in size; note: potency is the fitted concentration of half-maximal effect
[15] = qHTS assay to identify small molecule antagonists of the estrogen receptor alpha (ER-alpha) signaling pathway using the BG1 cell line (AID 743080; calls by dose curve; note: nearly all actives have a fitted effect of over 25% in size; note: potency is the fitted concentration of half-maximal effect)
Outline: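 Antagonist mode: compounds in DMSO were pinned onto BG1-Luc-4E2 cells alongside 17beta-estradiol agonist, incubated 21.5 h, and ERE-driven luciferase measured with ONE-Glo. Cytotoxicity was multiplexed using CellTiter-Fluor fluorescence.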

[16] = qHTS assay for small molecule agonists of the antioxidant response element (ARE) signaling pathway - cell viability counter screen (AID 743203; calls by dose curve; note: nearly all actives have a fitted effect of over 55% in size; note: potency is the fitted concentration of half-maximal effect)
Outline: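 Cells (ARE-bla HepG2, 2,000/well) receive DMSO-dissolved compounds after a 5 hrs rest. Plates incubate 16 hrs at 37C/5% CO2. CellTiter-Glo luminescence is then recorded after 30 min at room temperature.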

[17] = molecular target: Aryl hydrocarbon receptor (Homo sapiens) (UniProt P35869); assay: qHTS assay to identify small molecule that activate the aryl hydrocarbon receptor (AhR) signaling pathway (AID 743085); note: nearly all actives have a fitted effect of over 15% in size; note: potency is the fitted concentration of half-maximal effect;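 for activation: HG2L7.5c1 human HepG2 liver cells with stably integrated DRE-driven firefly reporter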
Aryl hydrocarbon receptor (Homo sapiens), sequence (P35869 whole entry, looked up): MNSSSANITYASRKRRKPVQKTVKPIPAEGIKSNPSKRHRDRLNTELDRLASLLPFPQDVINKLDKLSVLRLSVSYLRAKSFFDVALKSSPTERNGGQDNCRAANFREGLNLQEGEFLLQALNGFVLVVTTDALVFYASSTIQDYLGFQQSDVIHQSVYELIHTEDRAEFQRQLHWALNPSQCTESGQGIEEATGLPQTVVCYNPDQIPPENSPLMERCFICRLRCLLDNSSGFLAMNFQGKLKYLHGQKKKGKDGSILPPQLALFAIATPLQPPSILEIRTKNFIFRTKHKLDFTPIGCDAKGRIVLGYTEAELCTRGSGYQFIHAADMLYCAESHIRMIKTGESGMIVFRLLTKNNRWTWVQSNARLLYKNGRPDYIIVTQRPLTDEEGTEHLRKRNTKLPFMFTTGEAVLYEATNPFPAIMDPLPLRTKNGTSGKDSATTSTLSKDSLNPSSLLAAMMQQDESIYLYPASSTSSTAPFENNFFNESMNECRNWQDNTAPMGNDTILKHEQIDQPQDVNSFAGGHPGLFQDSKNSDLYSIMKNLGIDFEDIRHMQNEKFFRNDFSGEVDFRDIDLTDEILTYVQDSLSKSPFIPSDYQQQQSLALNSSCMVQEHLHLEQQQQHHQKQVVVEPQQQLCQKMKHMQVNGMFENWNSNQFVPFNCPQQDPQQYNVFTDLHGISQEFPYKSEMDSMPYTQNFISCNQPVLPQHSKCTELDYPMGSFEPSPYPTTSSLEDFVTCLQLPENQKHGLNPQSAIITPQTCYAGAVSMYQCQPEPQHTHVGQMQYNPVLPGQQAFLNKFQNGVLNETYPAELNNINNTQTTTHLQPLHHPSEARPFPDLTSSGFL
Outline: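 Cell line HG2L7.5c1 (human hepatoma, 20× DRE-luc). Plated, 5 h 37C, compound/DMSO added, 24 h 37C. CellTiter-Fluor 30 min 37C → fluorescence; then ONE-Glo 30 min RT → luminescence.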

[18] = molecular target: Estrogen receptor (Homo sapiens) (UniProt P03372); assay: qHTS assay to identify small molecule antagonists of the estrogen receptor alpha (ER-alpha) signaling pathway (AID 743069; active = well fitted curve in the direction sought with a large enough effect in the signal ratio in the repeat runs, not every such curve was filed as active; inconclusive = weak or mixed curves, or effect the other way; inactive = no such curve, though single readings can be large or run the other way; the % refers to the signal ratio)
Outline: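 Reporter cells (ER-alpha-bla, HEK293 background) are conditioned overnight in stripped-serum medium (2% charcoal-stripped FBS). Compound and 17beta-estradiol exposure runs 18 hr at 37C, 5% CO2.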
% is set by controls: 0 for no effect and ±100 for the full control effect.

CC(=O)Nc1ccc(C)cc1C
inactive: Potency [1] | outcome [2] | Potency [3] | Potency [4] | Potency (Aromatase (Homo sapiens)) | Potency [5] | Potency [6] | Potency [7] | Potency [8] | Potency [9] | Potency [10] | Potency [11] | Potency [12]

C[C@H]1c2cccc(O)c2C(O)=C2C(=O)[C@]3(O)C(O)=C(C(N)=O)C(=O)[C@@H](N(C)C)[C@@H]3[C@@H](O)[C@@H]21
inactive: Potency [1] | outcome [2] | Potency [3] | Potency [13] | Potency [14] | Potency [15] | Potency [4] | Potency (Aromatase (Homo sapiens)) | Potency [5] | Potency [6] | Potency [7] | Potency [9] | Potency [16] | Potency [11]

C[C@@H]1CN(CCCn2c3ccccc3c3ccccc32)C[C@H](C)N1
inactive: Potency [4] | Potency [5] | Potency [11] | Potency [12]
active: Potency [1] 8.41 µM | Potency [17] 26.6 µM | Potency [9] 23.7 µM | Potency [16] 26.6 µM

OC[C@H]1O[C@@H](n2cnc3c(=S)nc[nH]c32)[C@H](O)[C@@H]1O
active: Potency [1] 23.7 µM | Potency [9] 3.76 µM | Potency [10] 3.35 µM | Potency [16] 2.66 µM
inactive: outcome [2] | Potency [13] | Potency [14] | Potency [4] | Potency (Aromatase (Homo sapiens)) | Potency [5] | Potency [17] | Potency [6] | Potency [11] | Potency [12]

N#[N+]c1ccc2c(S(=O)(=O)[O-])cccc2c1O
inactive: Potency [1] | outcome [2] | Potency [3] | Potency [13] | Potency [15] | Potency [4] | Potency (Aromatase (Homo sapiens)) | Potency [7] | Potency [9] | Potency [10] | Potency [16] | Potency [11] | Potency [12]

O=C1c2ccccc2C(=O)C1(O)O
active: Potency [1] 54.8 µM | Potency [17] 61.4 µM
inactive: outcome [2] | Potency [3] | Potency [13] | Potency [14] | Potency [15] | Potency [4] | Potency [6] | Potency [7] | Potency [8] | Potency [9] | Potency [10] | Potency [11]

CCc1ccccc1
inactive: Potency [3] | Potency [13] | Potency [14] | Potency [15] | Potency [4] | Potency (Aromatase (Homo sapiens)) | Potency [5] | Potency [17] | Potency [6] | Potency [7] | Potency [8] | Potency [9] | Potency [16] | Potency [12]

C/C=C(/C(=C/C)c1ccc(O)cc1)c1ccc(O)cc1
active: Potency [13] 0.6 nM [inconclusive] | Potency [14] 0.0003 µM | Potency [8] 29.8 µM | Potency [10] 15 µM
inactive: outcome [2] | Potency [3] | Potency [15] | Potency [4] | Potency (Aromatase (Homo sapiens)) | Potency [5] | Potency [17] | Potency [7] | Potency [16] | Potency [11]

O=C1c2ccccc2C(=O)N1CCc1noc(-c2ccc(CN3CCCCCC3)s2)n1
inactive: outcome [2] | Potency [13] | Potency [4] | Potency [5] | Potency [7] | Potency [9] | Potency [16] | Potency [11] | Potency [12]
active: Potency [15] 49.9 µM | Potency [17] 6.29 µM | Potency [10] 6.29 µM

C=CCc1ccccc1OCC(O)CNC(C)C (stereo not drawn)
inactive: outcome [2] | Potency [3] | Potency [4] | Potency (Aromatase (Homo sapiens)) | Potency [5] | Potency [17] | Potency [6] | Potency [7] | Potency [9] | Potency [16] | Potency [11] | Potency [12]

CN1CCCN=C1COC(=O)C(O)(c1ccccc1)C1CCCCC1 (stereo not drawn)
inactive: outcome [2] | Potency [18] | Potency [13] | Potency [14] | Potency [15] | Potency [4] | Potency (Aromatase (Homo sapiens)) | Potency [5] | Potency [17] | Potency [6] | Potency [7] | Potency [11] | Potency [12]

O=C(O)CCc1nc(-c2ccccc2)c(-c2ccccc2)o1
inactive: outcome [2] | Potency [18] | Potency [3] | Potency [13] | Potency [15] | Potency [4] | Potency (Aromatase (Homo sapiens)) | Potency [5] | Potency [17] | Potency [6] | Potency [8] | Potency [16] | Potency [11] | Potency [12]
active: Potency [7] 15.1 µM

CC(CC1c2ccccc2CCc2ccccc21)CN(C)C (stereo not drawn)
inactive: Potency [16] | Potency [11]

CCCCN(CCCC)C(C(N)=O)c1ccc(OC)cc1 (stereo not drawn)
inactive: Potency [9] | Potency [10] | Potency [16] | Potency [11] | Potency [12]

OC1(c2ccccc2)CCNCC1
inactive: Potency [8] | Potency [9] | Potency [10] | Potency [16] | Potency [11] | Potency [12]

CCOc1cccc(-n2cc(C(=O)N3CCN(c4cc(C(=O)O)c5ccccc5c4)CC3)nc2-c2ccc(C)cc2)c1
active: Potency [9] 18.6 µM | Potency [10] 9.25 µM
inactive: outcome [2] | Potency [4] | Potency (Aromatase (Homo sapiens)) | Potency [5] | Potency [17] | Potency [6] | Potency [11]

COc1ccc(OC(=O)N(CC(=O)O)Cc2ccc(OCCc3nc(-c4ccccc4)oc3C)cc2)cc1
inactive: Potency [9] | Potency [16] | Potency [11] | Potency [12]

CCCCC(CC)CN (stereo not drawn)
inactive: outcome [2] | Potency [18] | Potency [13] | Potency [14] | Potency [15] | Potency [4] | Potency [5] | Potency [6] | Potency [7] | Potency [9] | Potency [16] | Potency [12]

C[C@]12CC[C@@H]3c4ccc(O)cc4CC[C@H]3[C@@H]1CC[C@@H]2OC(=O)CCC1CCCC1
active: Potency [13] 1.2 nM [inconclusive] and 0.5 nM [inconclusive] | activation [14] 60.2% and 48.5% and 30.3%
inactive: outcome [2] | Potency [3] | Potency [15] | Potency [4] | Potency [5] | Potency [17] | Potency [6] | Potency [7] | Potency [8] | Potency [10] | Potency [16]
inactive and 61.1 µM (active): Potency (Aromatase (Homo sapiens))
